Compounds without any hit were thinned out: in the full panel of roughly 83,000, 20% have a hit.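 The test compound was applied at a single concentration to cells in 96-well plates for 48 hours, and percent growth was recorded.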 Activity calls are given as the source filed them. The calls were made as follows: active = growth percent below 10; inactive = the rest.

Among the test systems are HCT-15 colon; HT29 colon; SNB-75 CNS; SNB-19 CNS; U251 CNS; PC-3 prostate; SK-MEL-5 melanoma; UACC-62 melanoma; LOX IMVI melanoma; SK-MEL-28 melanoma; EKVX NSCLC; SN12C renal; UO-31 renal; TK-10 renal; ACHN renal; CAKI-1 renal; A498 renal; CCRF-CEM leukemia; MOLT-4 leukemia.
Common to all, as to experiment: NCI-60 one-dose screen, 48 h (100 = growth as untreated, 0 = no growth, -100 = all killed)
What all share (details): 10 µM unless noted

In the case of `NC(=O)Nc1cc(-c2cccc(F)c2)sc1C(=O)N[C@H]1CCCNC1`, the growth was -10.6% (active) in the experiment on HCT-15 colon; -24% (active) with HT29 colon; -89.8% (active) with SNB-75 CNS; -26.7% (active) in the experiment on SNB-19 CNS; -62% (active) in the experiment with U251 CNS; 16.2% (inactive) in the experiment with PC-3 prostate. Also, the growth in the experiment on SK-MEL-5 melanoma was -27.5% (active); in the experiment on UACC-62 melanoma, -21.1% (active); in the experiment with LOX IMVI melanoma, -75.2% (active); in the experiment on SK-MEL-28 melanoma, 14.2% (inactive); in the experiment with EKVX NSCLC, 4.42% (active); with SN12C renal it was -5.05% (active). Further, the growth is -95.4% (active) in the experiment with UO-31 renal; -66.3% (active) in the experiment with TK-10 renal; 3.94% (active) in the experiment on ACHN renal; -82.3% (active) in the experiment with CAKI-1 renal; -83.7% (active) in the experiment with A498 renal; 4.63% (active) with CCRF-CEM leukemia. Moreover, the growth in the experiment on MOLT-4 leukemia is 2.79% (active).
`CC1(O)CC(c2nc(-c3ccc4ccc(-c5ccccc5)nc4c3)c3c(N)nccn23)C1` (configuration not stated): the growth is 21.1% (inactive) in the experiment with HCT-15 colon; 5.34% (active) in the experiment with HT29 colon; 32% (inactive) with SNB-75 CNS; 64.7% (inactive) with SNB-19 CNS; 56.7% (inactive) in the experiment on U251 CNS; 35.3% (inactive) with PC-3 prostate. The growth in the experiment with SK-MEL-5 melanoma is 15% (inactive); in the experiment on UACC-62 melanoma, 39.9% (inactive); in the experiment on LOX IMVI melanoma it was 34.7% (inactive); in the experiment with SK-MEL-28 melanoma, 40.7% (inactive); in the experiment on EKVX NSCLC it was 58.8% (inactive); in the experiment with SN12C renal, 41.7% (inactive). In addition, the growth is 6.56% (active) with UO-31 renal; 42.6% (inactive) in the experiment on TK-10 renal; 31.7% (inactive) in the experiment with ACHN renal; 10.1% (inactive) in the experiment on CAKI-1 renal; -3.83% (active) in the experiment with A498 renal; 27.1% (inactive) with CCRF-CEM leukemia. In the experiment on MOLT-4 leukemia, the growth was 12.9% (inactive).
As to `C=CCCCOC1[C@H](OCc2ccccc2)C(OCc2ccccc2)C(OC)O[C@@H]1CNC(=O)c1cccc(I)c1` (some centres not stated), the growth in the experiment with HCT-15 colon was 24.9% (inactive); in the experiment on HT29 colon it was 33.1% (inactive); in the experiment on SNB-75 CNS, 54.4% (inactive); in the experiment with SNB-19 CNS, 49.9% (inactive); in the experiment with U251 CNS, 25.4% (inactive); in the experiment on PC-3 prostate, 25% (inactive). Also, the growth in the experiment with SK-MEL-5 melanoma was -6.8% (active); with UACC-62 melanoma, 30.9% (inactive); in the experiment with LOX IMVI melanoma, 11.4% (inactive); in the experiment on SK-MEL-28 melanoma, 70.5% (inactive); with EKVX NSCLC, 36.3% (inactive); with SN12C renal it was 38.7% (inactive). In addition, the growth in the experiment with UO-31 renal is 35.4% (inactive); in the experiment with TK-10 renal it was 64.5% (inactive); with ACHN renal, 32.9% (inactive); in the experiment with CAKI-1 renal, 38.3% (inactive); with A498 renal, 71.2% (inactive); in the experiment with CCRF-CEM leukemia, 13.8% (inactive). Moreover, in the experiment on MOLT-4 leukemia, the growth was 20.4% (inactive).
In the case of `CN[C@@H]1C[C@H]2O[C@@](C)([C@@H]1OC)n1c3ccccc3c3c4c(c5c6ccccc6n2c5c31)C(=O)N[C@H]4O`, the growth in the experiment on HCT-15 colon was -16.8% (active); with HT29 colon, -16.7% (active); in the experiment on SNB-75 CNS it was -98.9% (active); with SNB-19 CNS, -34.4% (active); in the experiment on U251 CNS, -85.3% (active); with PC-3 prostate, 4.43% (active). The growth in the experiment on SK-MEL-5 melanoma is -98.9% (active); with UACC-62 melanoma it was -63.1% (active); with LOX IMVI melanoma, -85.5% (active); with SK-MEL-28 melanoma it was -61.3% (active); in the experiment on EKVX NSCLC, -4.21% (active); in the experiment on SN12C renal it was -38.7% (active). Further, the growth in the experiment with UO-31 renal is -64.4% (active); in the experiment with TK-10 renal it was -34% (active); in the experiment on ACHN renal it was 5.01% (active); in the experiment with CAKI-1 renal it was -59.7% (active); in the experiment on A498 renal, -97.1% (active); with CCRF-CEM leukemia it was 0.26% (active). Also, the growth in the experiment on MOLT-4 leukemia was 0.831% (active).
As for `C[C@@H](N)c1ccc(C(=O)Nc2ccnc3[nH]ccc23)cc1`, the growth is 68.3% (inactive) in the experiment with HCT-15 colon; 32% (inactive) in the experiment with HT29 colon; 6.4% (active) with SNB-75 CNS; 60.7% (inactive) with SNB-19 CNS; 46.7% (inactive) in the experiment on U251 CNS; 44.9% (inactive) in the experiment with PC-3 prostate. The growth in the experiment on SK-MEL-5 melanoma was 67.8% (inactive); in the experiment on UACC-62 melanoma it was 82.1% (inactive); with LOX IMVI melanoma it was 45.5% (inactive); in the experiment with SK-MEL-28 melanoma, 63% (inactive); in the experiment on EKVX NSCLC, 67% (inactive); in the experiment with SN12C renal, 51.8% (inactive). The growth in the experiment on UO-31 renal is 13.4% (inactive); in the experiment with TK-10 renal it was 46.2% (inactive); with ACHN renal, 36.7% (inactive); in the experiment with CAKI-1 renal, 20.6% (inactive); with A498 renal, 56.9% (inactive); with CCRF-CEM leukemia, 25.5% (inactive). Moreover, the growth with MOLT-4 leukemia was 42.2% (inactive).
On to `Cc1cc(-c2cc(OC(=O)c3ccccc3)ccc2Cl)cc2nnc(Nc3ccc(OCCN4CCCC4)cc3)nc12`, for which the growth in the experiment with HCT-15 colon was -66.9% (active); in the experiment with HT29 colon, 63.9% (inactive); with SNB-75 CNS, 32.7% (inactive); with SNB-19 CNS, 91.9% (inactive); in the experiment with U251 CNS it was 84.8% (inactive); with PC-3 prostate it was -20.2% (active). In addition, the growth was 83.1% (inactive) with SK-MEL-5 melanoma; 75.6% (inactive) in the experiment on UACC-62 melanoma; 48.4% (inactive) with LOX IMVI melanoma; 89.2% (inactive) with SK-MEL-28 melanoma; 92.3% (inactive) with EKVX NSCLC; 66.3% (inactive) in the experiment on SN12C renal. The growth with UO-31 renal was 73.9% (inactive); in the experiment with TK-10 renal it was 89.7% (inactive); with ACHN renal, 74.2% (inactive); in the experiment with CAKI-1 renal, 86.3% (inactive); in the experiment on A498 renal it was 94.3% (inactive); with CCRF-CEM leukemia, 3.09% (active). Moreover, the growth with MOLT-4 leukemia was 73.1% (inactive).
As for `COc1cc2ncnc(Oc3cccc(NC(=O)Nc4cc(C(C)(C)C(F)(F)F)on4)c3)c2cc1OC`, the growth is 22.4% (inactive) in the experiment with HCT-15 colon; 6.54% (active) in the experiment with HT29 colon; 38.1% (inactive) in the experiment with SNB-75 CNS; 74.9% (inactive) in the experiment on SNB-19 CNS; 50.8% (inactive) in the experiment on U251 CNS; 35.1% (inactive) with PC-3 prostate. The growth in the experiment with SK-MEL-5 melanoma is 0.0888% (active); in the experiment with UACC-62 melanoma it was -10.5% (active); in the experiment on LOX IMVI melanoma, 0.911% (active); in the experiment on SK-MEL-28 melanoma, -3.09% (active); in the experiment on EKVX NSCLC, 26.1% (inactive); in the experiment with SN12C renal, 21.1% (inactive). Further, the growth with UO-31 renal is -0.0562% (active); with TK-10 renal, -7.18% (active); in the experiment on ACHN renal it was 3.9% (active); in the experiment on CAKI-1 renal, 8.99% (active); with A498 renal, -24.9% (active); in the experiment on CCRF-CEM leukemia, 39.7% (inactive). The growth in the experiment with MOLT-4 leukemia was 13.3% (inactive).
Take `CCCCN1C(=O)c2cccc3c(-c4ccc5c(c4)ncn5C4CCCCC4)ccc(c23)C1=O`: the growth was 106% (inactive) in the experiment on HCT-15 colon; 84.1% (inactive) in the experiment on HT29 colon; 92.3% (inactive) with SNB-75 CNS; 106% (inactive) in the experiment with SNB-19 CNS; 98.3% (inactive) in the experiment on U251 CNS; 94.3% (inactive) in the experiment on PC-3 prostate. Moreover, the growth is 107% (inactive) in the experiment on SK-MEL-5 melanoma; 92.8% (inactive) in the experiment with UACC-62 melanoma; 102% (inactive) in the experiment with LOX IMVI melanoma; 117% (inactive) with SK-MEL-28 melanoma; 99.8% (inactive) in the experiment on EKVX NSCLC; 105% (inactive) with SN12C renal. The growth in the experiment with UO-31 renal is 82.1% (inactive); in the experiment with TK-10 renal it was 102% (inactive); in the experiment on ACHN renal, 107% (inactive); in the experiment on CAKI-1 renal, 93.7% (inactive); in the experiment on A498 renal, 118% (inactive); in the experiment on CCRF-CEM leukemia it was 113% (inactive). Besides, the growth in the experiment on MOLT-4 leukemia was 94.7% (inactive).
